Laboratory results as given in PubChem BioAssay AID588458 (Sanford-Burnham Center for Chemical Genomics, 2011).
Among all 360,000 compounds or so, about 3,000 (0.83%) were called active. Only a selection was taken, and actives are over-represented in it overall. Unmarked numbers belong to inactive results. No stated cut-off is given here; in the data, active means inhibition above about 50%; inactive means the rest.

Target: DNA (cytosine-5)-methyltransferase 1 (Homo sapiens) (UniProt P26358)
Test: inhibition of DNA methyltransferase DNMT1 – biochemical, molecular beacon, fluorescence, HinP1I cleavage, uHTS, primary screen (AID 588458)
Settings: at 10 µM, active compounds read high

Chain of DNA (cytosine-5)-methyltransferase 1 (Homo sapiens) (P26358 504-1616 limits assumed): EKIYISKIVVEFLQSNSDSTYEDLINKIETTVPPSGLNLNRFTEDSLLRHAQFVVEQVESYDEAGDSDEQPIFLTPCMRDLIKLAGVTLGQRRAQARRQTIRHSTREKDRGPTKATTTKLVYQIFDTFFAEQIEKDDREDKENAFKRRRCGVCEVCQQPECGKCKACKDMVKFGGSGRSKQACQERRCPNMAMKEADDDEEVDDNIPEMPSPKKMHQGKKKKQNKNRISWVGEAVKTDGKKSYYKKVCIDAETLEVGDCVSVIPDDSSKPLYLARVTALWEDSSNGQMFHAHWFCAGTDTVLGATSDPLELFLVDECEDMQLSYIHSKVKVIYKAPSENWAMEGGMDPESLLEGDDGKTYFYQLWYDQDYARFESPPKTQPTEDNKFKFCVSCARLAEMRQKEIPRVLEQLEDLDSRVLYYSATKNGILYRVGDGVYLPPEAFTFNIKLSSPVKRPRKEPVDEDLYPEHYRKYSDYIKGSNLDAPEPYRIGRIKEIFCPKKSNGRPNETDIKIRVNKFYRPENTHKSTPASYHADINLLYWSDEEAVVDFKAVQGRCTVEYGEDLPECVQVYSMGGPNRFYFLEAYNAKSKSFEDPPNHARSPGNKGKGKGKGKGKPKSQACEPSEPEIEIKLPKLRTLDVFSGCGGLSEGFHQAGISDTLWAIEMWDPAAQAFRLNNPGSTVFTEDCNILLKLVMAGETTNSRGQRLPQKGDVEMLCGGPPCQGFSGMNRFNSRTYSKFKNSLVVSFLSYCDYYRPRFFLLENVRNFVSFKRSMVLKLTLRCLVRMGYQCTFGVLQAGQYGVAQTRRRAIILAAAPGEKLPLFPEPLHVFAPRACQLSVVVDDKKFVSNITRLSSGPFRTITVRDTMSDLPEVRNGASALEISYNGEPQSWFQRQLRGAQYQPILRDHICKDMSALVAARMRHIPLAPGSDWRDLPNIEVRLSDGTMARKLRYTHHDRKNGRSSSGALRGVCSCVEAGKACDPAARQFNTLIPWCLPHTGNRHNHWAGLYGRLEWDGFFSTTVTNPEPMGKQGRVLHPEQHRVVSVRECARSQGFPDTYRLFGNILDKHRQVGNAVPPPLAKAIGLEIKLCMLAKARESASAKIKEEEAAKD

SMILES	inhibition (reported as % activation of signal)
Nc1cc2c(cc1Br)-c1ccc(F)cc1C2=O	71.6% (active)
Cc1ccc2[nH]c(=O)c(-c3nc4c(C)cccn4c3NCc3ccco3)cc2c1	50.4% (active)
CCCOc1ccc(Cc2c(Cl)nc(SC)nc2NC)cc1	5.36%
O=C1N[C@@H](Cc2ccccc2)C(=O)N2[C@@H]3N(S(=O)(=O)c4ccc(F)cc4)c4ccccc4[C@]3(Br)C[C@@H]12	-4.71%
Cc1ccc(/C=C/C(=O)OCC(=O)Nc2cccnc2Cl)cc1	0.14%
CCCC(C(=O)NCc1ccco1)N(C(=O)CNS(=O)(=O)c1ccccc1)C1CCCC1 (stereo not drawn)	0.13%
Cc1cc(=O)oc(C)c1C(=O)NC1CC(C)(C)NC(C)(C)C1	4.08%
CCOC(=O)N1CCN(Cc2nc3c(c(=O)n(C)c(=O)n3C)n2Cc2ccccc2)CC1	1.29%
CC(C)Nc1nnc(SCC(=O)c2c[nH]c3ccccc23)s1	-9.78%
Cc1ccc(C)c(C(O)c2ncc(-c3cccc4ccccc34)[nH]2)c1 (stereo not drawn)	-0.1%
c1ccc(CSc2nnc(-c3ccco3)c(-c3ccco3)n2)cc1	113% (active)
O=C(COC(=O)c1ccc(F)cc1F)Nc1ncccn1	67.4% (active)
Cc1c(C(=O)N(Cc2ccccc2)Cc2cccnc2)cnn1-c1ccc(F)cc1	0.01%
C=CC1=C(C(=O)O)N2C(=O)[C@@H](NC(=O)/C(=N/OCC(=O)O)c3csc(N)n3)[C@H]2SC1	-43.7%
O=C(c1ccc(S(=O)(=O)NCc2ccco2)cc1)N1CCN(c2ccccc2)CC1	3.68%
COc1cc(CC(=O)N2CCC(n3nccc3NC(=O)C3CC3)CC2)cc(OC)c1OC	0.88%
CC(=O)[C@@]12O[C@@H]1C[C@H]1[C@@H]3CC[C@H]4C[C@@H](O)CC[C@]4(C)[C@H]3CC[C@@]12C	1%
O=C(NCCc1cccc(F)c1)C1CC(O)CN1C(=O)Nc1ccccc1 (stereo not drawn)	7.51%
O=C(NCCN1C(=O)S/C(=C\c2cccnc2)C1=O)c1cccc(OC(F)F)c1	-3.23%
CCc1nn(-c2cc(Oc3cccc4ccccc34)nc(-c3ccccc3)n2)c(N)c1C#N	56.2% (active)
COc1cc(C(C)=O)ccc1OC(C)C(=O)Nc1ccc(S(=O)(=O)N2CCCC2)cc1 (stereo not drawn)	-3.33%
COc1cccc(CC(=O)N2CCCC(CCC(=O)N3CCN(c4ccccn4)CC3)C2)c1 (stereo not drawn)	-0.42%

SMILES	inhibition (reported as % activation of signal)
COc1ccc(CCc2nnc(CCC(=O)NCc3cnn(-c4ccccc4C)c3)o2)cc1	-0.69%
CC(C)(C)C(=O)N1CCC[C@@]1(CO)C(=O)O	5.81%
NC(=O)C1CCCN(CC(=O)N2CCN(c3ccccc3)CC2)C1 (stereo not drawn)	1.67%
CN(C)/C=C(/C(=O)c1ccc(F)cc1)S(=O)(=O)c1ccc(F)cc1	1.17%
O=c1c2cc([N+](=O)[O-])ccc2nc2n1CCC2	2.73%
CC(C)(C(=O)N1CCC1(C)C(=O)NS(=O)(=O)c1ccc(Br)cc1)c1ccccc1 (stereo not drawn)	1.25%
COc1ccc(C)cc1NC(=O)c1cc(-c2ccccc2)nc2c1cnn2C(C)C	-4.87%
CCCCN(C)CCNC(=O)CSCc1ccc(C)cc1	1.5%
Nc1nc(NCc2ccccc2)n(-c2ccccc2)n1	-0.22%
COc1ccc2sc(-c3ccc(S(C)(=O)=O)cc3)c(-c3ccc(C(N)=O)cc3)c2c1	86.5% (active)
NC(=S)NN=Cc1ccc(OC(=O)COc2cc(Cl)c(Cl)cc2Cl)cn1	-3.17%
CS(=O)(=O)N(CC(=O)N1CCN(c2ccc(F)cc2)CC1)C1CCCCC1	0.1%
CC1(C)CC(=O)C(C2c3ccccc3S(=O)(=O)c3ccccc32)C(=O)C1	1.21%
CCc1nc(SCC(=O)Nc2ccccc2OC)n[nH]1	0.12%
COC(=O)CC(=O)N1CCN(c2ccc(Cl)c(Cl)c2)CC1	-1.96%
CC(=O)Nc1ccc(Sc2ccccc2C(=O)N2CCCC2)cn1	-0.06%
O=C(c1ccc(Cl)cc1)n1cnc2ccccc21	8.27%
c1coc(-c2nc3nc4ccccc4n3nc2-c2ccco2)c1	86.2% (active)
COc1ccc(NC(=O)Cn2c(-c3ccc(OC)cc3)cn(-c3ccc(C)cc3)c2=O)cc1	-10.9%
COc1ccc(/C=C2\SC(=N)N(c3ccc(F)cc3)C2=O)cc1	59% (active)
C[C@@H]1CN([C@H](C)CO)C(=O)CCCn2cc(nn2)CO[C@H]1CN(C)S(C)(=O)=O	2.33%
